# Reference: PubChem BioAssay (Tox21)
# Values without a mark were called inactive. Records with an inconclusive call do not appear. Entries that show only a call come without a potency. Activity calls are given as the source filed them. Unless noted, calls follow the shape of the dose curve; as a rule, active = well fitted curve in the direction sought with a large enough effect in the repeat runs; inconclusive = weak or mixed curves; inactive = no such curve, though single readings can be large; an effect the other way counts as inactive or inconclusive.
# Columns and labels:
# [1] = qHTS assay to test for compound auto fluorescence at 535 nm (green) in HEK293 cells (AID 720680)
# [2] = qHTS assay to test for compound auto fluorescence at 460 nm (blue) in HEK293 cell free culture (AID 720681)
# Procedure, shortened: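 Compounds were added to cell-free DMEM with 10% FBS and fluorescence read directly. The blue channel used 405 nm excitation and 460 nm emission, with triamterene as the reference fluorophore.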
# [3] = qHTS assay to test for compound auto fluorescence at 535 nm (green) in HEK293 cell free culture (AID 720682)
# Procedure, shortened: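 Green-label autofluorescence (485 nm excitation, 535 nm emission) measured on compound added to cell-free culture medium (DMEM, 10% FBS). Output is expressed relative to fluorescein.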
# [4] = qHTS assay to test for compound auto fluorescence at 590 nm (red) in HEK293 cell free culture (AID 720683)
# Procedure, shortened: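 Cell-free wells of DMEM with 10% FBS received compound, and intrinsic fluorescence was read at excitation/emission 540/590 nm. Values expressed as equivalence to Rose Bengal sodium.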
# [5] = qHTS assay to test for compound auto fluorescence at 590 nm (red) in HepG2 cell free culture (AID 720684)
# Procedure, shortened: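 Rose Bengal sodium served as the reference for red signal. Test compounds were dispensed into serum-containing MEM (10% FBS) without cells, and plates were read at 540/590 nm.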
# [6] = qHTS assay to test for compound auto fluorescence at 460 nm (blue) in HepG2 cell free culture (AID 720685)
# Procedure, shortened: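 Cell-free plates of MEM plus 10% FBS received 23 nL compound or DMSO vehicle; blue-channel (405/460 nm) intensity scored against triamterene as reference fluorophore.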
# [7] = qHTS assay to test for compound auto fluorescence at 535 nm (green) in HepG2 cell free culture (AID 720686)
# [8] = qHTS assay to test for compound auto fluorescence at 460 nm (blue) in HepG2 cells (AID 720687)
# Procedure, shortened: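 HepG2 cells in MEM with 10% FBS, attached overnight at 37 C, were exposed to compound or DMSO for 1 hr at 37 C, 5% CO2. Blue fluorescence was read at 405/460 nm, with triamterene as reference fluorophore.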
# [9] = biological target: Glucocorticoid receptor (Homo sapiens) (UniProt P04150); test: qHTS assay to identify small molecule agonists of the glucocorticoid receptor (GR) signaling pathway (AID 720691; active = well fitted activation curve with a large enough effect in the signal ratio in the repeat runs, not every such curve was filed as active; the % refers to the signal ratio; also: potency is read from the fitted curve at half-maximal effect)
# Procedure, shortened: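 Cells: GR-bla HeLa, endogenous GR with stably integrated GRE-beta-lactamase reporter. Treatment 18 h, 37 C, compounds delivered in DMSO. Detection via LiveBLAzer B/G FRET substrate, 2 h RT, fluorescence intensity.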
# [10] = biological target: Glucocorticoid receptor (Homo sapiens) (UniProt P04150); test: qHTS assay to identify small molecule antagonists of the glucocorticoid receptor (GR) signaling pathway (AID 720692; active = well fitted inhibition curve with a large enough effect in the signal ratio in the repeat runs, not every such curve was filed as active; the % refers to the signal ratio)
# Procedure, shortened: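 Quantitative HTS in antagonist format: HeLa cells expressing endogenous GR and a stably integrated GRE-bla reporter, stimulated with 5 nM dexamethasone (final) alongside test compounds for 18 h.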
# [11] = qHTS assay to identify small molecule antagonists of the glucocorticoid receptor (GR) signaling pathway - cell viability counter screen (AID 720693); also: nearly all actives have a fitted effect of over 55% in size
# [12] = qHTS assay for identifying genotoxic compounds that show differential cytotoxicity against isogenic chicken DT40 cell lines with known DNA damage response pathways - wild type cell line (AID 743012); also: nearly all actives have a fitted effect of over 60% in size
# Procedure, shortened: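 Luminescent ATP viability signal (CellTiter-Glo, 30 min RT) recorded after wild type DT40 cells were incubated with compounds for 40 h at 37 C/5% CO2.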
# [13] = qHTS assay for identifying genotoxic compounds that show differential cytotoxicity against isogenic chicken DT40 cell lines with known DNA damage response pathways - Rev3 mutant cell line (AID 743014); also: nearly all actives have a fitted effect of over 55% in size; also: potency is read from the fitted curve at half-maximal effect
# [14] = qHTS assay for identifying genotoxic compounds that show differential cytotoxicity against isogenic chicken DT40 cell lines with known DNA damage response pathways - Rad54/Ku70 mutant cell line (AID 743015); also: nearly all actives have a fitted effect of over 60% in size; also: potency is read from the fitted curve at half-maximal effect
# [15] = qHTS assay to identify small molecule antagonists of the androgen receptor (AR) signaling pathway - cell viability counter screen (AID 743033; also: nearly all actives have a fitted effect of over 45% in size)
# [16] = qHTS assay to identify small molecule antagonists of the androgen receptor (AR) signaling pathway using the MDA cell line - cell viability counter screen (AID 743041; also: nearly all actives have a fitted effect of over 45% in size)
# Procedure, shortened: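 Cytotoxicity counter screen: MDA-kb2 AR-luc cells, compound + R1881, 16 h, 37C, 0% CO2; CellTiter-Fluor added at 15.5 h, fluorescence read after 30 min.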
# [17] = biological target: Androgen receptor (Homo sapiens) (UniProt P10275); test: qHTS assay to identify small molecule antagonists of the androgen receptor (AR) signaling pathway (AID 743035; active = well fitted inhibition curve with a large enough effect in the signal ratio in the repeat runs, not every such curve was filed as active; the % refers to the signal ratio)
# Procedure, shortened: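 Quantitative HTS of the Tox21 10K library used HEK293 AR-UAS-bla cells stimulated with R1881 alongside compound for 16 h at 37C, followed by beta-lactamase FRET detection (LiveBLAzer B/G, 2 h, RT).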
# [18] = biological target: Androgen receptor (Homo sapiens) (UniProt P10275); test: qHTS assay to identify small molecule agonists of the androgen receptor (AR) signaling pathway (AID 743036; active = well fitted activation curve with a large enough effect in the signal ratio in the repeat runs, with a control signal flat, not every such curve was filed as active; the % refers to the signal ratio)
# Procedure, shortened: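 AR-UAS-bla HEK293 cells, plated 4 h before dosing, were treated with compound for 16 h at 37C. beta-Lactamase reporter read after 2 h with LiveBLAzer B/G FRET substrate at room temperature.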
# [19] = biological target: Androgen receptor (Homo sapiens) (UniProt P10275); test: qHTS assay to identify small molecule agonists of the androgen receptor (AR) signaling pathway using the MDA cell line (AID 743040; also: nearly all actives have a fitted effect of over 20% in size)
# Procedure, shortened: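 Luciferase read-out, ONE-Glo, 30 min RT. Cells: MDA-kb2 AR-luc, MMTV promoter with AR and GR response elements. Compound exposure 16 h, 37C, 0% CO2, after 5 h pre-incubation. qHTS agonist mode.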
# [20] = biological target: Androgen receptor (Homo sapiens) (UniProt P10275); test: qHTS assay to identify small molecule antagonists of the androgen receptor (AR) signaling pathway using the MDA cell line (AID 743042; also: nearly all actives have a fitted effect of over 55% in size)
# Procedure, shortened: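 MDA-kb2 breast carcinoma cells carrying MMTV-luciferase (AR/GR responsive) were co-treated with compounds and the agonist R1881 for 16 h at 37C. Inhibition read as ONE-Glo luminescence; CellTiter-Fluor fluorescence measured in parallel for cytotoxicity.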
# Glucocorticoid receptor (Homo sapiens), sequence (P04150 whole entry, looked up): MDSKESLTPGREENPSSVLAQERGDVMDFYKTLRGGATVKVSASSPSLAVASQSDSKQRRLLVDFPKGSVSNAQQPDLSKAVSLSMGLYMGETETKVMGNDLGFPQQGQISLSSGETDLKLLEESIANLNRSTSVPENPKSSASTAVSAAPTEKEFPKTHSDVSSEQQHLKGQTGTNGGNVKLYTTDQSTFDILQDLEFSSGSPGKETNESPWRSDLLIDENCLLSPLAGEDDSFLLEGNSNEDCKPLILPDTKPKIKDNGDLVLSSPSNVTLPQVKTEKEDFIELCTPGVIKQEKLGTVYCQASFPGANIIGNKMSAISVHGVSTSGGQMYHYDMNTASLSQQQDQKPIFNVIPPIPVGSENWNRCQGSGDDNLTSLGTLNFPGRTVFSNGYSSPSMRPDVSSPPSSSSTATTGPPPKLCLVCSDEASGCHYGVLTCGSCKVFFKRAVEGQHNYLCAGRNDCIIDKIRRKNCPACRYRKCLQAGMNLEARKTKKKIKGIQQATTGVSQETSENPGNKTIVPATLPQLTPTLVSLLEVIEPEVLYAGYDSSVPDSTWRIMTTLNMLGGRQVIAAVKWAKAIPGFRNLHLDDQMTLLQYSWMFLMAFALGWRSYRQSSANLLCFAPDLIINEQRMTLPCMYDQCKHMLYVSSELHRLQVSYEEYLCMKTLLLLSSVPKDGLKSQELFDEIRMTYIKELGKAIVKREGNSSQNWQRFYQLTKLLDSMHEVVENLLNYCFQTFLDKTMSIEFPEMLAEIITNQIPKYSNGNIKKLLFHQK
# Androgen receptor (Homo sapiens), sequence (P10275 whole entry, looked up): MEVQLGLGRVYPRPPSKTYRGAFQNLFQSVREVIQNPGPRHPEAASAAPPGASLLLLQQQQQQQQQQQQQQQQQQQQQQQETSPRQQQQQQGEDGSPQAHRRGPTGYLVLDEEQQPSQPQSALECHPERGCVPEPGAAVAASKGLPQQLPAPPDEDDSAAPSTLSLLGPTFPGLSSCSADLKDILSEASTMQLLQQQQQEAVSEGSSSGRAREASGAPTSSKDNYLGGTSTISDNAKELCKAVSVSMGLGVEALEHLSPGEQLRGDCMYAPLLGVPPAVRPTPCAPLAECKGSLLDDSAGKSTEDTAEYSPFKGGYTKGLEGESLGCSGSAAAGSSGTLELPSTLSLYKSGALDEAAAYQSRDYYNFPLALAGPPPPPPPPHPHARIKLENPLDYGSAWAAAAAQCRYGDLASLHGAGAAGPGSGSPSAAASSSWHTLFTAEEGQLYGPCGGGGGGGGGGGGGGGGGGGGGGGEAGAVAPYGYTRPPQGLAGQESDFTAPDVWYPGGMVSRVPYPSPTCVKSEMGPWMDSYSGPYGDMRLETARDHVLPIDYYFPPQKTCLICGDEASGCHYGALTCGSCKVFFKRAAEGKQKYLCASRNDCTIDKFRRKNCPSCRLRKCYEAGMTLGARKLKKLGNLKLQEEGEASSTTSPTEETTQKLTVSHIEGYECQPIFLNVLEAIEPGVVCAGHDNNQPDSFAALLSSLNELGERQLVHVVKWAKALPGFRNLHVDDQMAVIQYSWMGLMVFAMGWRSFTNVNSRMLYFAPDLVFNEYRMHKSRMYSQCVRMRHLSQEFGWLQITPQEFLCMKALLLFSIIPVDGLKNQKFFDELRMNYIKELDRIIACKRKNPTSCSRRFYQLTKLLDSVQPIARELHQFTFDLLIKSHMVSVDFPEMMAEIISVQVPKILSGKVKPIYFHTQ
compound,measurement,setting,value
O=C1CCC(=O)N1Cl,outcome,[1],inactive
same,outcome,[2],inactive
same,outcome,[3],inactive
same,outcome,[4],inactive
same,outcome,[5],inactive
same,outcome,[6],inactive
same,outcome,[7],inactive
same,outcome,[8],inactive
same,Potency,[9],inactive
same,outcome,[10],inactive
same,outcome,[11],inactive
same,Potency,[12],inactive
same,Potency,[13],inactive
same,Potency,[14],inactive
same,outcome,[15],inactive
same,Potency,[16],inactive
CCCCSCCCC,outcome,[1],inactive
same,outcome,[2],inactive
same,outcome,[3],inactive
same,outcome,[4],inactive
same,outcome,[5],inactive
same,outcome,[6],inactive
same,outcome,[7],inactive
same,outcome,[8],inactive
same,Potency,[9],inactive
same,outcome,[10],inactive
same,outcome,[11],inactive
same,Potency,[12],inactive
same,Potency,[13],inactive
same,Potency,[14],inactive
same,outcome,[15],inactive
same,Potency,[16],inactive
CCCCOC(=O)[C@H](C)O,outcome,[1],inactive
same,outcome,[2],inactive
same,outcome,[3],inactive
same,outcome,[4],inactive
same,outcome,[5],inactive
same,outcome,[6],inactive
same,outcome,[7],inactive
same,outcome,[8],inactive
same,Potency,[9],inactive
same,outcome,[10],inactive
same,outcome,[11],inactive
same,Potency,[14],inactive
same,outcome,[15],inactive
same,Potency,[16],inactive
CCCCCCCCCCCCCCCCCCOCCO,"fluorescence, % of fluorescein",[1],-0.0578% [at 18.6 µM]
same,"fluorescence, % of fluorescent control",[2],-0.0158% [at 18.6 µM]
same,activity change,[3],-0.0191% [at 18.6 µM]
same,"fluorescence, % of fluorescent control",[4],0.138% [at 18.6 µM]
same,"fluorescence, % of Rose Bengal",[5],-0.0112% [at 18.6 µM]
same,"fluorescence, % of fluorescent control",[6],0.0125% [at 18.6 µM]
same,"fluorescence, % of fluorescein control",[7],-0.0027% [at 18.6 µM]
same,"fluorescence, % of fluorescent control",[8],0.0321% [at 18.6 µM]
same,Potency,[9],inactive
same,outcome,[11],inactive
same,Potency,[12],inactive
same,Potency,[13],inactive
same,Potency,[14],inactive
same,outcome,[15],inactive
same,Potency,[16],inactive
CC(O)COC(C)(C)C (stereo unspecified),outcome,[1],inactive
same,outcome,[2],inactive
same,outcome,[3],inactive
same,outcome,[4],inactive
same,outcome,[5],inactive
same,outcome,[6],inactive
same,outcome,[7],inactive
same,outcome,[8],inactive
same,Potency,[9],inactive
same,outcome,[11],inactive
same,Potency,[12],inactive
same,Potency,[14],inactive
same,outcome,[15],inactive
same,Potency,[16],inactive
Cc1ccnc(N)c1,outcome,[1],inactive
same,outcome,[2],inactive
same,outcome,[3],inactive
same,outcome,[4],inactive
same,outcome,[5],inactive
same,outcome,[6],inactive
same,outcome,[7],inactive
same,outcome,[8],inactive
same,Potency,[9],inactive
same,outcome,[10],inactive
same,outcome,[11],inactive
same,Potency,[13],48.6 µM (active)
same,Potency,[14],48.6 µM (active)
same,outcome,[15],inactive
same,Potency,[16],inactive
CC(=O)C(C)O (stereo unspecified),outcome,[1],inactive
same,outcome,[2],inactive
same,outcome,[3],inactive
same,outcome,[4],inactive
same,outcome,[5],inactive
same,outcome,[6],inactive
same,outcome,[7],inactive
same,outcome,[8],inactive
same,outcome,[11],inactive
same,Potency,[12],inactive
same,Potency,[13],inactive
same,Potency,[14],inactive
same,outcome,[15],inactive
same,Potency,[16],inactive
C[C@@H](O)C(=O)O,outcome,[1],inactive
same,outcome,[2],inactive
same,outcome,[3],inactive
same,outcome,[4],inactive
same,outcome,[5],inactive
same,outcome,[6],inactive
same,outcome,[7],inactive
same,outcome,[8],inactive
same,outcome,[11],inactive
same,Potency,[12],inactive
same,Potency,[13],inactive
same,Potency,[14],inactive
same,outcome,[15],inactive
same,Potency,[16],inactive
O=C(Cl)c1ccccc1[N+](=O)[O-],outcome,[1],inactive
same,outcome,[2],inactive
same,outcome,[3],inactive
same,outcome,[4],inactive
same,outcome,[5],inactive
same,outcome,[6],inactive
same,outcome,[7],inactive
same,outcome,[8],inactive
same,Potency,[9],inactive
same,Potency,[12],inactive
same,Potency,[14],inactive
same,outcome,[15],inactive
same,outcome,[17],inactive
same,outcome,[18],inactive
same,Potency,[19],inactive
same,Potency,[16],inactive
same,outcome,[20],inactive
COS(=O)(=O)O,outcome,[1],inactive
same,outcome,[2],inactive
same,outcome,[3],inactive
same,outcome,[4],inactive
same,outcome,[5],inactive
same,outcome,[6],inactive
same,outcome,[7],inactive
same,outcome,[8],inactive
same,outcome,[11],inactive
same,Potency,[12],inactive
same,Potency,[13],inactive
same,Potency,[14],inactive
same,outcome,[15],inactive
same,Potency,[16],inactive
CC(=O)CC(=O)OC(C)(C)C,outcome,[1],inactive
same,outcome,[2],inactive
same,outcome,[3],inactive
same,outcome,[4],inactive
same,outcome,[5],inactive
same,outcome,[6],inactive
same,outcome,[7],inactive
same,outcome,[8],inactive
same,Potency,[9],inactive
same,Potency,[12],inactive
same,Potency,[13],inactive
same,Potency,[14],inactive
same,outcome,[15],inactive
same,outcome,[17],inactive
same,Potency,[19],inactive
same,Potency,[16],inactive
same,outcome,[20],inactive
CC1(C)O[C@H]2CC(=O)OC[C@]23[C@H]2CC[C@@]4(C)[C@H](c5ccoc5)OC(=O)[C@H]5O[C@]54[C@]2(C)C(=O)C[C@@H]13,outcome,[1],inactive
same,outcome,[2],inactive
same,outcome,[3],inactive
same,outcome,[4],inactive
same,outcome,[5],inactive
same,outcome,[6],inactive
same,outcome,[7],inactive
same,outcome,[8],inactive
same,Potency,[9],8.49 µM (active)
same,outcome,[11],inactive
same,Potency,[12],inactive
same,Potency,[14],inactive
same,outcome,[15],inactive
same,Potency,[16],inactive
Cc1c(C(=O)c2c[nH]n(C)c2=O)ccc(S(C)(=O)=O)c1C1=NOCC1,outcome,[1],inactive
same,outcome,[2],inactive
same,outcome,[3],inactive
same,outcome,[4],inactive
same,outcome,[5],inactive
same,outcome,[6],inactive
same,outcome,[7],inactive
same,outcome,[8],inactive
same,Potency,[9],inactive
same,outcome,[11],inactive
same,Potency,[12],inactive
same,Potency,[13],inactive
same,Potency,[14],inactive
same,outcome,[15],inactive
same,outcome,[17],inactive
same,Potency,[19],inactive
same,Potency,[16],inactive
same,outcome,[20],inactive
CCCc1ccc(O)cc1,outcome,[1],inactive
same,outcome,[2],inactive
same,outcome,[3],inactive
same,outcome,[4],inactive
same,outcome,[5],inactive
same,outcome,[6],inactive
same,outcome,[7],inactive
same,outcome,[8],inactive
same,Potency,[9],inactive
same,outcome,[11],inactive
same,Potency,[12],inactive
same,Potency,[13],inactive
same,Potency,[14],inactive
same,outcome,[15],inactive
same,Potency,[16],inactive
OC1OCCOC1O (stereo unspecified),outcome,[1],inactive
same,outcome,[2],inactive
same,outcome,[3],inactive
same,outcome,[4],inactive
same,outcome,[5],inactive
same,outcome,[6],inactive
same,outcome,[7],inactive
same,outcome,[8],inactive
same,Potency,[9],inactive
same,outcome,[11],inactive
same,Potency,[12],inactive
same,Potency,[13],inactive
same,Potency,[14],inactive
same,outcome,[15],inactive
same,Potency,[16],inactive
Cn1c(=O)c2c(ncn2CCO)n(C)c1=O,outcome,[1],inactive
same,outcome,[2],inactive
same,outcome,[3],inactive
same,outcome,[4],inactive
same,outcome,[5],inactive
same,outcome,[6],inactive
same,outcome,[7],inactive
same,outcome,[8],inactive
same,outcome,[11],inactive
same,Potency,[12],inactive
same,Potency,[13],inactive
same,Potency,[14],inactive
same,outcome,[15],inactive
same,Potency,[16],inactive
CC(=O)CCC1=C(C)CCCC1(C)C,outcome,[1],inactive
same,outcome,[2],inactive
same,outcome,[3],inactive
same,outcome,[4],inactive
same,outcome,[5],inactive
same,outcome,[6],inactive
same,outcome,[7],inactive
same,outcome,[8],inactive
same,Potency,[9],inactive
same,outcome,[10],inactive
same,outcome,[11],inactive
same,Potency,[12],inactive
same,outcome,[15],inactive
same,Potency,[16],inactive
